# Laboratory results taken from PubChem BioAssay (EPA / NIEHS).
# Activity calls are given as the source filed them. Rule for the calls: active = hit-call score of the fitted dose curve at least 0.9, where 1 is the maximum; inactive = score below 0.9.
# Target: Transcription factor E2F1 (Homo sapiens) (UniProt Q01094)
# Assay: ATG_E2F_CIS: Attagene CIS-FACTORIAL HepG2 Assay for human E2F Transcription Factor 1 (AID 2282935)
# Conditions: HepG2 Attagene cis-reporter, E2F reporter RNA transcripts; actives raise or lower the signal
# In short: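 Gain or loss of reporter transcript, fitted against DMSO, reflects E2F1-driven transcription. Transiently transfected HepG2 dosed 24 h before RNA isolation. Quantified by fluorescent RT-PCR products separated by capillary electrophoresis.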
# Transcription factor E2F1 (Homo sapiens), sequence (Q01094 whole entry, looked up): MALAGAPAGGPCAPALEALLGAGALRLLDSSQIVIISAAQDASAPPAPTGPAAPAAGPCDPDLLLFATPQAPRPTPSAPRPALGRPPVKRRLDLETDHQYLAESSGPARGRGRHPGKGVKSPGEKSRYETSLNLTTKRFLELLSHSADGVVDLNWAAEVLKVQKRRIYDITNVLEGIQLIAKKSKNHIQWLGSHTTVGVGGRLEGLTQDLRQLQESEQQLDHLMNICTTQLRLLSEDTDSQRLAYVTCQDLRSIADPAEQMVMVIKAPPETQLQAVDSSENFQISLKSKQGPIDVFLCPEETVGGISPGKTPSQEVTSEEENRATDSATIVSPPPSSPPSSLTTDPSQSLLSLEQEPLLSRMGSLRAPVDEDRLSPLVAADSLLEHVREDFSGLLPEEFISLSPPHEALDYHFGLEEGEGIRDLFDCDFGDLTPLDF
row,SMILES,outcome
1,c1ccc2c(c1)sc1ccccc12,inactive
2,Nc1ccc(Cl)cc1,inactive
3,Nc1ccc2ccccc2c1,inactive
4,Nc1ccc([N+](=O)[O-])cc1Cl,inactive
5,CCOP(=S)(OCC)SCSCC,inactive
6,CCOP(=S)(S)OCC,inactive
7,OCC(F)(F)OC(F)(F)C(F)(F)OC(F)(F)C(F)(F)OC(F)(F)F,inactive
8,O=C(O)C(F)(F)C(F)(F)C(=O)O,inactive
9,Cc1cc(C)c(C(=O)P(=O)(c2ccccc2)c2ccccc2)c(C)c1,inactive
10,CC(C)(C)OOC(C)(C)C,inactive
11,Cn1[nH]nnc1=S,inactive
12,CCOP(=S)(Oc1ccc([N+](=O)[O-])cc1)c1ccccc1 (stereo unspecified),inactive
13,FC(F)(F)C(F)(C(F)(F)F)C(F)(F)C(F)(F)CC1CO1 (stereo unspecified),inactive
14,CCOC(=O)c1ccccc1N,inactive
15,Oc1ccccc1Br,inactive
16,CCOc1ccc(C(C)(C)COCc2cccc(Oc3ccccc3)c2)cc1,inactive
17,CCCCc1ccccc1,inactive
18,CC1=C(C(=O)Nc2ccccc2)S(=O)(=O)CCO1,inactive
19,ClC(Cl)=C(c1ccc(Cl)cc1)c1ccccc1Cl,inactive
20,CCCCC(CC)COC(=O)c1c(Br)c(Br)c(Br)c(Br)c1C(=O)OCC(CC)CCCC (stereo unspecified),inactive
21,OCC(F)(F)OC(F)(F)C(F)(F)OC(F)(F)C(F)(F)OC(F)(F)CO,inactive
22,COP(=O)(O)OC,inactive
23,Clc1ccc(Oc2ccccc2)cc1,inactive
24,N#Cc1ccc(O)cc1,inactive
25,O=C(O)C1C(C(=O)O)C2(Cl)C(Cl)=C(Cl)C1(Cl)C2(Cl)Cl (stereo unspecified),inactive
26,CC(O)C#N (stereo unspecified),inactive
